In the library only some 7.1% were active in any assay of this set; here they are far more common.
ELG1 genotoxic: induces genotoxicity in HEK293T cells with luciferase-tagged ELG1 | Potency, µM (titrated, usually from 46 µM), for inactives: at the top dose activity change, positive = activation, most hits filed as activators | 1.3% of 330,000 active | AID 504466 | HEK293T ELG1-luciferase reporter, luminescence, 16 h; also: % of control where 0% means no effect; nearly all actives have a fitted effect of over 60% in size
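Genotoxic stress is detected as increased luminescence from luciferase-tagged ELG1 in HEK293T cells, measured with ONE-Glo after a 16 hr treatment at 37 °C.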
MCF10A rereplic: induces DNA re-replication in MCF 10a normal breast cells; MCF 10A DNA re-replication, Hoechst nuclear intensity, 48 h; Potency, µM (titrated, usually from 46.1 µM), for inactives: top-dose activity, positive = re-replication, most hits filed as activators; 2.9% of 350,000 active; AID 624296; also: % of control where 0% means no effect; nearly all actives have a fitted effect of over 50% in size
A-T KAP1 phos: potential ataxia-telangiectasia treatment; F2112 A-T fibroblasts, KAP-1 phosphorylation AlphaLISA; neocarzinostatin DNA damage 30 min before lysis; Potency, µM (series often up to 57.5 µM), for the others: at the highest dose activation, most hits filed as activators; 0.19% of 320,000 active; AID 485349; also: % of control where 0% means no effect; nearly all actives have a fitted effect of over 45% in size
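ATM-like activity read as KAP-1 phosphorylation via AlphaLISA donor/acceptor antibody pairs after lysis and 6 hr at 25C. Cells were ATM-null patient fibroblasts (F2112, hTERT), dosed 60 min, then exposed to the DSB inducer NCS for 30 min.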
SW480 rereplic: DNA re-replication induction in SW480 cells; 1.8% of 340,000 active; SW480 DNA re-replication, Hoechst DNA content imaging, 48 h; AID 624297; Potency, µM (doses to about 46.1 µM), for the others: top-dose re-replication activation, usual class: activators; also: % of control where 0% means no effect; nearly all actives have a fitted effect of over 55% in size
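Readout is total intensity of Hoechst-stained nuclei, excited at 405 nm and collected at 500-530 nm. Compound treatment lasted 48 hr at 37 C in 5% CO2 before staining.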
ELG1 DNA repair: blocks ELG1-dependent DNA repair in HEK293T cells | HEK293T ELG1-luciferase reporter, luminescence, 16 h; DNA damage induced by 5-fluorouridine | Potency, µM (series often up to 46.1 µM), for the others: at the highest dose activity change, negative = inhibition, hits mostly inhibitors | 2.3% of 330,000 active; also: % is scaled to controls: 0 for no effect and ±100 for the full control effect; nearly all actives have a fitted effect of over 55% in size
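Luminescence from the luciferase reporter, measured 30 min after ONE-Glo reagent at room temperature, was the read-out. Beforehand, 2,000 cells per well were exposed for 16 hr at 37 °C to 5-fluorouridine together with compound or vehicle.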
p53 reactivation: re-activators of mutant p53; H1299 p53-A138V BP100-luciferase reporter, luminescence, 24 h; Potency, µM (doses to about 92.2 µM), for inactives: top-dose activity change, positive = activation, usual class: activators; 0.063% of 320,000 active; AID 504706; also: % of control where 0% means no effect; nearly all actives have a fitted effect of over 45% in size
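p53-null H1299 cells stably carrying temperature-sensitive p53-A138V and a BP100-luciferase reporter were pinned with compounds (4-point, 1:5 series) and held 24 hrs at 37 deg C. Luminescence was read 10 min after detection reagent.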
Numbers without * were called inactive. Calls follow the shape of the dose curve; as a rule, active = well fitted curve in the direction sought with a large enough effect; inconclusive = small, poorly fitted or top-dose-only effect, or another doubt; inactive = no such curve, though single readings can be large; an effect the other way counts as inactive or inconclusive. Potency is read from the fitted curve at half-maximal effect.

`COc1ccccc1/C=C/c1nc(C#N)c(N(C)C)o1` gave ELG1 genotoxic 21µM*, MCF10A rereplic 23µM*, A-T KAP1 phos inconclusive, SW480 rereplic inconclusive, ELG1 DNA repair inconclusive and p53 reactivation inconclusive.
Screening COc1ccc(Cl)cc1NC(=O)CN(C)C(C)C(=O)NC(=O)NC1CCCCC1 (configuration not stated) returned ELG1 genotoxic -8%, MCF10A rereplic inconclusive, A-T KAP1 phos -4%, SW480 rereplic 0%, ELG1 DNA repair inconclusive and p53 reactivation -11%.
`CC(=O)c1sc2nc(C)c3c(c2c1N)CCCC3` gave ELG1 genotoxic -19%, MCF10A rereplic 18µM*, A-T KAP1 phos 35µM*, SW480 rereplic 15µM*, ELG1 DNA repair -4% and p53 reactivation -5%.
For CCC1C/C(=C\c2cc(OC)c(OC)cc2OC)C(=O)/C(=C/c2cc(OC)c(OC)cc2OC)C1 (configuration not stated) the results were ELG1 genotoxic -13%, MCF10A rereplic 4.6µM*, A-T KAP1 phos 6%, SW480 rereplic 18µM*, ELG1 DNA repair 6.5µM* and p53 reactivation 0%.
Screening CCSc1nc2c(c(=O)n1CC)SC(C)C2 (configuration not stated) returned ELG1 genotoxic 4%, MCF10A rereplic inconclusive, A-T KAP1 phos -2%, SW480 rereplic 23%, ELG1 DNA repair 4% and p53 reactivation 3%.
Screening Cc1cc(NC(=O)CCCS(=O)(=O)c2nc(-c3cccs3)cc(C(F)(F)F)n2)no1 returned ELG1 genotoxic 10%, MCF10A rereplic 4.1µM*, A-T KAP1 phos -6%, SW480 rereplic inconclusive, ELG1 DNA repair inconclusive and p53 reactivation -55%.
O=C1CC(NS(=O)(=O)c2ccccc2)CN1c1ccc2c(c1)OCCO2 (configuration not stated) was read as ELG1 genotoxic 5%, MCF10A rereplic 1%, A-T KAP1 phos 2%, SW480 rereplic -30%, ELG1 DNA repair 27% and p53 reactivation -3%.
CCOC(=O)N1CCN(C(=O)c2cc(-c3ccncc3)nc3ccccc23)CC1 was read as ELG1 genotoxic 0%, MCF10A rereplic inconclusive, A-T KAP1 phos 6%, SW480 rereplic 18µM*, ELG1 DNA repair inconclusive and p53 reactivation -4%.
For CC(C)(C)CC(C)(C)NCC(=O)Nc1c2c(nc3ccccc13)CCC2 the results were ELG1 genotoxic -7%, MCF10A rereplic -4%, A-T KAP1 phos 12%, SW480 rereplic -7%, ELG1 DNA repair inconclusive and p53 reactivation -2%.
C[C@H](CO)N1C[C@H](C)[C@@H](CN(C)S(C)(=O)=O)Oc2c(NC(=O)Cc3ccccc3)cccc2C1=O was read as ELG1 genotoxic -1%, MCF10A rereplic -4%, A-T KAP1 phos 6%, SW480 rereplic 0.12µM*, ELG1 DNA repair inconclusive and p53 reactivation 3%.
`O/N=C1/CCc2cccc3cccc1c23` gave ELG1 genotoxic 0%, MCF10A rereplic -2%, A-T KAP1 phos -2%, SW480 rereplic -7%, ELG1 DNA repair -15% and p53 reactivation -26%.
CCOc1ccc(NC(=O)c2ccco2)c([N+](=O)[O-])c1 was read as ELG1 genotoxic inconclusive, MCF10A rereplic 23%, A-T KAP1 phos -4%, SW480 rereplic inconclusive, ELG1 DNA repair inconclusive and p53 reactivation 4.5µM*.
`COc1ccccc1-c1cc(C(=O)Nc2cc(C)nn2-c2ccccc2)no1` gave ELG1 genotoxic -2%, MCF10A rereplic 1.3µM*, A-T KAP1 phos 4%, SW480 rereplic 21%, ELG1 DNA repair inconclusive and p53 reactivation -7%.
Screening CC(C)(C)NC(=O)CSc1ncnc2c1nnn2Cc1ccccc1Cl returned ELG1 genotoxic -5%, MCF10A rereplic 15µM*, A-T KAP1 phos 6%, SW480 rereplic inconclusive, ELG1 DNA repair -12% and p53 reactivation -48%.
`CCn1c(SCC(=O)Nc2nc(C)cs2)nnc1-c1ccoc1C` gave ELG1 genotoxic -5%, MCF10A rereplic 2%, A-T KAP1 phos -6%, SW480 rereplic 9%, ELG1 DNA repair inconclusive and p53 reactivation 0%.
O=C(Oc1c(-c2ccccc2)oc2ccccc2c1=O)c1ccccc1 was read as ELG1 genotoxic -4%, MCF10A rereplic inconclusive, A-T KAP1 phos 5%, SW480 rereplic -2%, ELG1 DNA repair 18% and p53 reactivation 15%.
For Cc1ccc(S(=O)(=O)Nc2ccc(C(=O)N3CCN(c4ccccc4O)CC3)cc2)cc1[N+](=O)[O-] the results were ELG1 genotoxic -3%, MCF10A rereplic inconclusive, A-T KAP1 phos 1%, SW480 rereplic 3%, ELG1 DNA repair -4% and p53 reactivation -1%.
`CCOc1ccc(NC(=O)Nc2cc(C)ccc2F)cc1` gave ELG1 genotoxic 5.6µM*, MCF10A rereplic 7%, SW480 rereplic 13%, ELG1 DNA repair inconclusive and p53 reactivation inconclusive.
`CCN(CC)C(=O)N1CCC(NC(=O)c2ccc(C(C)(C)C)cc2)CC1` gave ELG1 genotoxic -7%, MCF10A rereplic 9%, A-T KAP1 phos 9%, SW480 rereplic 0%, ELG1 DNA repair 21µM* and p53 reactivation 20%.
Brc1ccc(-c2nnc(-c3ccc4c(c3)OCO4)o2)o1 was read as ELG1 genotoxic inconclusive, MCF10A rereplic 18%, A-T KAP1 phos 2%, SW480 rereplic -4%, ELG1 DNA repair inconclusive and p53 reactivation inconclusive.
Screening COc1cccc(-c2ccc3ncnc(NCc4cccs4)c3c2)c1 returned ELG1 genotoxic -8%, MCF10A rereplic inconclusive, A-T KAP1 phos -9%, SW480 rereplic inconclusive, ELG1 DNA repair 15µM* and p53 reactivation -23%.
`CC(Oc1ccc2oc3ccccc3c2c1)C(=O)NC12CC3CC(CC(C3)C1)C2` (configuration not stated) gave ELG1 genotoxic -1%, MCF10A rereplic 16µM*, A-T KAP1 phos 8%, SW480 rereplic inconclusive, ELG1 DNA repair -2% and p53 reactivation 17%.

Screens deposited in PubChem BioAssay by National Center for Advancing Translational Sciences (NCATS).
